According to PubChem BioAssay (NCATS):
Values joined by “and” are separate entries in the source; they are usually repeats but may differ in a detail not shown here. Equal entries are not always repeated. Records with an inconclusive call do not appear. Active and inactive are the calls of the source. Unless noted, how the calls were made is not given here.

Assays:
[1] = qHTS profiling for inhibitors of Plasmodium falciparum (3D7) proliferation (AID 743322);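 further: infected erythrocytes exposed to compound for 72 h before lysis; 100% = DMSO vehicle wells and 0% = 0.29 µM artemisinin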; conditions: P. falciparum 3D7 proliferation; at 28.7 µM (top of the series) unless noted
Procedure, shortened: (§1)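 Parasite DNA was quantified by SYBR Green I fluorescence (ex 485, em 535 nm) after overnight lysis in saponin/Triton buffer at room temperature. Cultures at 0.3% parasitemia and 2.5% hematocrit were first exposed to compound for 72 h at 37 C; signals were normalised to artemisinin (0.29 uM) and vehicle wells.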

[2] = qHTS profiling for inhibitors of Plasmodium falciparum (DD2) proliferation (AID 743323); conditions: lower = more inhibition; at 28.7 µM (top of the series) unless noted
Procedure, shortened: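 Parasite proliferation measured via DNA-dye fluorescence, as uninfected erythrocytes lack DNA. Cultures at 0.3% parasitemia and 2.5% hematocrit incubated 72 h with compound; signal scaled between vehicle and 0.29 uM artemisinin wells.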

[3] = qHTS profiling for inhibitors of Plasmodium falciparum (HB3) proliferation (AID 743324; active means well fitted curve in the direction sought with a large enough effect; an effect the other way counts as inactive or inconclusive;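 further: 100% = DMSO vehicle wells and 0% = artemisinin-treated control wells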); conditions: Plasmodium falciparum HB3 blood-stage proliferation; at 28.7 µM (top of the series) unless noted
Procedure, shortened: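 SYBR Green fluorescence (485 ex/535 em) of lysed cultures, incubated overnight at room temperature in the dark, quantifies parasite DNA. Infected erythrocytes at 0.3% parasitemia and 2.5% hematocrit were exposed 72 h; values normalized to DMSO and 0.29 uM artemisinin controls.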

[4] = qHTS profiling of the MIPE4 collection as inhibitors of Plasmodium falciparum (3D7) proliferation (AID 743344);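 further: scaled between DMSO vehicle wells and 0.29 µM artemisinin as full inhibition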; conditions: P. falciparum 3D7 in erythrocytes, SYBR Green DNA fluorescence, 72 h; at 28.5 µM (top of the series) unless noted
Procedure, shortened: as §1

[5] = qHTS profiling of the MIPE4 collection as inhibitors of Plasmodium falciparum (DD2) proliferation (AID 743345); conditions: P. falciparum Dd2 in erythrocytes, SYBR Green DNA, 72 h; at 28.5 µM (top of the series) unless noted
Procedure, shortened: as §1

[6] = qHTS profiling of the MIPE4 collection as inhibitors of Plasmodium falciparum (DD2) proliferation (Rep 2) (AID 743346); conditions: P. falciparum Dd2 in erythrocytes, SYBR Green DNA, 72 h; at 28.5 µM (top of the series) unless noted
Procedure, shortened: as §1

[7] = qHTS profiling of the MIPE4 collection as inhibitors of Plasmodium falciparum (HB3) proliferation (AID 743347);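 further: plate controls were DMSO vehicle wells for no effect and artemisinin wells for full effect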; conditions: P. falciparum HB3 in erythrocytes, SYBR Green DNA, 72 h; at 28.5 µM (top of the series) unless noted
Procedure, shortened: as §1

[8] = High-throughput drug toxicity screening in the BPDCN cell line Gen2.2 (AID 1224824); conditions: Gen2.2 BPDCN cells; at 45.8 µM (top of the series) unless noted;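 further: cells exposed to compounds for 48 h before reading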
Procedure, shortened: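 Gen2.2, 500 cells/well, phenol red-free RPMI/10% FBS/Pen-Strep; 48 h cpd, 37 °C/5% CO2; CTG lum, 15 min RT. Norm: DMSO = 100%, bortezomib 9.2 uM final = 0%.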

[9] = High-throughput drug toxicity screening in the BPDCN cell line Cal-1 (AID 1224825); conditions: Cal-1 BPDCN cell viability, qHTS; at 45.8 µM (top of the series) unless noted
Procedure, shortened: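 Viability of the BPDCN line Cal-1 is measured as ATP-based luminescence (CellTiter-Glo) following 48 h incubation with compounds. Percent activity uses DMSO-treated wells as 100% and 9.2 uM bortezomib as 0%.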

[10] = qHTS assay for measurement of the activity of small molecule inhibitors on Zika virus induced Caspase-3 activity in human iPSC derived neural progenitor cells (hNPCs) (AID 1224857; active means well fitted curve in the direction sought with a large enough effect; an effect the other way counts as inactive or inconclusive; further: % of control where 0% means no effect; nearly all actives have a fitted effect of over 65% in size)
Procedure, shortened: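 Cells were plated at 350 per well and grown 16 to 20 hours. Compound pretreatment lasted one hour, after which ZIKV (2 FFU/cell) was added for 6 hours. Percent inhibition was normalized between uninfected and infected controls.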

[11] = qHTS assay for measurement of the activity of small molecule inhibitors on Zika virus induced Caspase-3 activity in human astrocytoma cells (AID 1224859; active means well fitted curve in the direction sought with a large enough effect; an effect the other way counts as inactive or inconclusive;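 further: plate controls were ZIKV-infected untreated cells for no effect and uninfected cells for full effect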)
Procedure, shortened: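 Percent inhibition of virus-induced caspase-3/7 signal is calculated against uninfected and ZIKV-infected control cells. Cells are SNB-19, infected at 2 FFU/cell for 6 h after 1 h compound exposure.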

[12] = qHTS Screen of the MIPE 4.0 Collection Against Ewings Sarcoma (RDES) (AID 1259252; active means well fitted curve in the direction sought with a large enough effect; an effect the other way counts as inactive or inconclusive; further: nearly all actives have a fitted effect of over 35% in size; further: potency means the concentration at half of the fitted maximal effect)
Procedure, shortened: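 Compound titrations go onto adherent log-phase cells 4 h after seeding, incubate 48 h at 37C, then CellTiter-Glo luminescence reports viability relative to DMSO and cell-free controls.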

[13] = qHTS Assay for Identifying Gametocytocidal Compounds (AID 743244; active means well fitted curve in the direction sought with a large enough effect; an effect the other way counts as inactive or inconclusive;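 further: on the % scale 0 is the no-effect control and ±100 the full control effect; actives lower the fluorescent signal which means gametocytes are killed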); conditions: P. falciparum 3D7 stage III-V gametocytes, alamarBlue, 72 h; max response: stronger effect = lower value
Procedure, shortened: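 3D7 gametocytes, stages III–V, 20,000/well; cpd 72 h, 37 °C/5% CO2; + alamarBlue 24 h; fluor. Ex 525/Em 598.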

[14] = qHTS assay for small molecule antagonists of the retinoid-related orphan receptor gamma (ROR-gamma) signaling pathway - cell viability counter screen (AID 720652; active means well fitted curve in the direction sought with a large enough effect in the repeat runs; an effect the other way counts as inactive or inconclusive;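 further: CHO reporter cells with doxycycline-induced ROR-gamma expression; compound exposure lasted 16 hr before ATP read; on the % scale 0 is the no-effect control and ±100 the full control effect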)
Procedure, shortened: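 Steps: seed CHO cells bearing TET-inducible ROR and ROR response element-luciferase; rest 5 hr at 37 C; add compound, then doxycycline; incubate 16 hr; add CellTiter-Glo and read luminescence as ATP-based viability.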

[15] = qHTS assay for small molecule agonists of the antioxidant response element (ARE) signaling pathway measured by Nrf2-dependant transcriptional activity - cell viability counter screen (AID 720653; active means well fitted curve in the direction sought with a large enough effect in the repeat runs; an effect the other way counts as inactive or inconclusive; further: on the % scale 0 is the no-effect control and ±100 the full control effect); conditions: ARE-bla HepG2 viability, CellTiter-Glo ATP luminescence, 16 h; stronger effect = lower value
Procedure, shortened: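 ARE-bla HepG2 cells (2,000/well) rested 5 hrs at 37C/5% CO2, then exposed to compounds in DMSO for 16 hrs. Viability was read in the same wells as intracellular ATP by luminescence, 30 min at room temperature after reagent addition.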

[16] = qHTS assay for cell viability of HEK293 cells (AID 743288; active means well fitted curve in the direction sought with a large enough effect; an effect the other way counts as inactive or inconclusive; further: on the % scale 0 is the no-effect control and ±100 the full control effect; nearly all actives have a fitted effect of over 50% in size); conditions: ATP luminescence (CellTiter-Glo), 18 h, stronger effect = lower value
Procedure, shortened: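 Quantitative high-throughput screen: compounds were pinned onto parental HEK293 cells (2,000 per well) after a minimum 5 h settling at 37 C, incubated 18 h at 37 C, and intracellular ATP measured by luciferase luminescence.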

[17] = qHTS assay for cell viability of the p53RE-bla HCT-116 cell line (AID 743292; active means well fitted curve in the direction sought with a large enough effect; an effect the other way counts as inactive or inconclusive; further: on the % scale 0 is the no-effect control and ±100 the full control effect; nearly all actives have a fitted effect of over 55% in size)
Procedure, shortened: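 CellSensor p53RE-bla HCT-116 cells, 4,000/well, preincubated 5 h at 37 C, then exposed to compounds in DMSO for 16 h at 37 C. Viability read as CellTiter-Glo luminescence (intracellular ATP) after 30 min at room temperature.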

[18] = biological target: T1, Hexokinase-4 (Homo sapiens) + Glucokinase regulatory protein (Homo sapiens) (UniProt P35557+Q14397); experiment: qHTS assay for inhibitors of recombinant human GCK-GKRP interaction: Diaphorase-coupled assay (AID 743205; active means well fitted curve in the direction sought with a large enough effect; an effect the other way counts as inactive or inconclusive)
T1 sequence (P35557 whole entry, looked up): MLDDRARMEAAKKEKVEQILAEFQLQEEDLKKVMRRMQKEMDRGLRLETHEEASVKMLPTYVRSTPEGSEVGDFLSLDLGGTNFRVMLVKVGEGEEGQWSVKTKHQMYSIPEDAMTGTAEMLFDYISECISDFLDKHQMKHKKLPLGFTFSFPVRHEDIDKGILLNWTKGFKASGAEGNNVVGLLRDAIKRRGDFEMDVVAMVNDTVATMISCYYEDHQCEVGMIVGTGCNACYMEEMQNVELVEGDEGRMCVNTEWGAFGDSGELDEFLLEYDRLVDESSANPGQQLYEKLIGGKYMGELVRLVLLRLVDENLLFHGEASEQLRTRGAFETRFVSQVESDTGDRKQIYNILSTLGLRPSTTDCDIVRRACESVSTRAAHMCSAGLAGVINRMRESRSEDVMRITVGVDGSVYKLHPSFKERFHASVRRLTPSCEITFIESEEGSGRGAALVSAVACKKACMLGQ
T1 sequence (Q14397 whole entry, looked up): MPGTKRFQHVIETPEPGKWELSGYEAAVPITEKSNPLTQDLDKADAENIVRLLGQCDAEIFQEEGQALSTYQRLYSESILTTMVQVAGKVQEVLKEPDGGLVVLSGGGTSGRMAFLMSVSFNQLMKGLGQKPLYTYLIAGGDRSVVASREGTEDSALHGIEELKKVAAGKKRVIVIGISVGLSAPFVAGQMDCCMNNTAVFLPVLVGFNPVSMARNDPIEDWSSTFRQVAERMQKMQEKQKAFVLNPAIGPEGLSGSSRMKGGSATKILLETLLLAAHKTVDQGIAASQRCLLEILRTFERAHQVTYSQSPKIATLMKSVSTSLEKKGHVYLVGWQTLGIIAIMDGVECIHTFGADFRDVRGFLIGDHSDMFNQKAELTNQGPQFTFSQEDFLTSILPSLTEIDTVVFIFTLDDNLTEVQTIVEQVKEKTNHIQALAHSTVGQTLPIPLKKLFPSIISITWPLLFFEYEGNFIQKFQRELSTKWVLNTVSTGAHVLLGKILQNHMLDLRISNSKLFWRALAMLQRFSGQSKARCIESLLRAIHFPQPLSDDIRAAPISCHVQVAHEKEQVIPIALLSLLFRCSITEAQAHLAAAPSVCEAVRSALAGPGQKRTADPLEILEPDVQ
Procedure, shortened: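 Inhibitors of the GCK–GKRP complex relieve GKRP suppression of GCK, detected through a G6PDH–diaphorase cascade reducing resazurin. Human GST-GCK and FLAG-GKRP are used at 10 nM with 5 mM glucose and 0.4 mM ATP.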

[19] = biological target: T1, Hexokinase-4 (Homo sapiens) + Glucokinase regulatory protein (Homo sapiens); experiment: qHTS assay for inhibitors of recombinant human GCK-GKRP interaction: ADP-Glo assay (AID 743206; active means well fitted curve in the direction sought with a large enough effect; an effect the other way counts as inactive or inconclusive;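 further: plate controls were DMSO plus enzyme for no effect and no enzyme for full effect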)
Procedure, shortened: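 Pin-transferred compounds meet a 15 nM GST-GCK/15 nM FLAG-GKRP/2 uM S6P mix (dispense concentrations). ATP is then added to 0.4 mM final with 5 mM glucose, and the reaction runs 60 min at room temperature. ADP is quantified luminescently.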

[20] = biological target: T1, Hexokinase-4 (Homo sapiens) + Glucokinase regulatory protein (Homo sapiens); experiment: qHTS assay for inhibitors of recombinant human GCK-GKRP interaction: HTRF assay (AID 743207; active means well fitted curve in the direction sought with a large enough effect; an effect the other way counts as inactive or inconclusive;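 further: 0% = DMSO with GCK present and -100% = DMSO wells lacking GCK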)
Procedure, shortened: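 Steps: dispense GCK–GKRP complex (5 nM each, GST- and FLAG-tagged) with 2 uM S6P; pin in compounds; add XL665/Eu-cryptate-labelled antibodies; incubate 60 min at room temperature; read time-resolved FRET at 665 and 615 nm.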

SMILES | remaining parasite growth % (stronger effect = lower value) [1] [%] | activity, percent of control [2] [%] | remaining proliferation (% of control), lower = more inhibition [3] [%] | parasite growth, % of DMSO control [4] [%] | parasite growth remaining, % of DMSO control (lower = more inhibition) [5] [%] | parasite growth, % of control (lower = inhibition) [6] [%] | growth, % of control [7] [%] | cell viability, % of control (lower = more cytotoxic) [8] [%] | viability (% of control) [9] [%] | Potency [10] | Potency [11] | Potency [12] | max response [13] | outcome [14] | max response [15] | max response [16] | outcome [17] | outcome [18] | outcome [19] | outcome [20]
COc1ccc(CCN(C)CCCOc2ccc(S(=O)(=O)c3[nH]c4ccccc4c3C(C)C)cc2)cc1OC | -1 | 1.03 | -1.05 | 31.8 | 26.3 | 16.3 | 42.9 | 14.1 | 9.08 | inactive | inactive | inactive | – | – | – | – | – | – | – | –
CCCCOCCOc1nc(-c2ccc(C(=O)O)c(F)c2)sc1C | 105 | 99.2 | 57 | 81.5 | 98.4 | 80.5 | 85 | 594 | 73.8 | inactive | inactive | 20.9 µM (active) | 43.8% (inactive) | – | – | – | – | – | – | –
C[C@@H]1C[C@H]2[C@@H]3CCC4=CC(=O)C=C[C@]4(C)[C@@]3(F)[C@@H](O)C[C@]2(C)[C@@]1(O)C(=O)CO | – | – | – | 55.8 | 90.6 | 60.4 | 9.35 | 184 | 55.5 | inactive | inactive | inactive | – | inactive | -1.58% (inactive) and -7.2% (inactive) | -1.33% (inactive) and -8.25% (inactive) | inactive | – | – | –
NC(=O)c1ncn([C@@H]2O[C@H](CO)[C@@H](O)[C@@H]2O)n1 | – | – | – | – | – | – | – | 109 | 73.5 | inactive | inactive | inactive | – | – | – | – | – | – | – | –
NS(=O)(=O)c1cc(Cl)c(Cl)c(S(N)(=O)=O)c1 | – | – | – | 101 | 58.8 | 88.2 | 98.5 | 166 | 125 | inactive | inactive | inactive | -4.73% (inactive) | – | – | – | – | – | – | –
C[C@H]1O[C@@H](n2cc(F)c(=O)[nH]c2=O)[C@H](O)[C@H]1O | – | – | – | – | 13.5 | 7.59 | 53 | 170 | 28.4 | inactive | inactive | 18.7 µM (active) | 6.51% (inactive) | – | – | – | – | inactive | inactive | inactive
N#CC(c1ccc(Cl)cc1)c1c(Cl)cc(-n2ncc(=O)[nH]c2=O)cc1Cl (stereo not drawn) | – | – | – | 19.5 | 10.7 | 10.2 | 7.09 | 69.2 | 12.7 | inactive | inactive | 26.4 µM (active) | -5.57% (inactive) | – | – | – | – | – | – | –
Cc1c(C(=O)Nc2ccc(N3C[C@@H](C)O[C@@H](C)C3)nc2)cccc1-c1ccc(OC(F)(F)F)cc1 | 72.2 | 72.3 | 55.5 | 54.5 | 72.7 | 54.1 | 46.7 | 10.2 | 53.5 | inactive | inactive | 13.2 µM (active) | 0.51% (inactive) | – | – | – | – | – | – | –
